In PubChem BioAssay AID1159580 (chemical genetic matrix, 2015):
“And” between values parts separate entries of the source, which are not always exact repeats. Equal entries are not always repeated. Among all 5,500 compounds or so, about 2,000 (36%) were called active. About 18% were inconclusive and are not listed. No stated cut-off is given here; in the data, active means normalized growth mostly below about 0.91 (no sharp cut-off); inconclusive means no clear call, values can overlap the other calls; inactive means mostly above about 0.92. The list shows a part of the results.

Assay: chemical genetic growth profiling, strain panel (AID 1159580);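 further: tested at 20 µM; growth read once vehicle control cultures reached saturation at 30 °C; 1 = growth at the plate median or of vehicle wells; lower values mean less growth of the strain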
Details: S. cerevisiae deletion strains, growth OD

Measured: normalized growth

CC(C)=CCC[C@](C)(O)C1CC=C(C)CC1 (stereo partly specified)
inactive: locus YAL021C, strain ccr4, hits give low values 0.958 | locus YAL026C, strain drs2, hits give low values 0.987 | locus YAL030W, strain snc1, hits give low values 0.994 | locus YBL061C, strain skt5, hits give low values 0.98 | locus YBR009C, strain hhf1, hits give low values 0.996 | locus YBR021W, strain FUR4, hits give low values 0.966 | locus YBR023C, strain chs3, hits give low values 0.981 | locus YBR171W, strain sec66, hits give low values 0.967 | locus YBR229C, strain ROT2, hits give low values 1.02 | locus YBR231C, strain swc5, hits give low values 1 | locus YBR279W, strain paf1, hits give low values 0.99 | locus YCL011C, strain gbp2, hits give low values 0.979 | locus YCL016C, strain dcc1, hits give low values 0.992 | locus YCL029C, strain bik1, hits give low values 1 | locus YCL061C, strain MRC1, hits give low values 0.982 | locus YCL069W, strain vba3, hits give low values 0.987 | locus YCR088W, strain abp1, hits give low values 0.986 | locus YDL005C, strain med2, hits give low values 0.971 | locus YDL035C, strain GPR1, hits give low values 0.984 | locus YDL040C, strain nat1, hits give low values 1 | locus YDL074C, strain BRE1, hits give low values 0.995 | locus YDL101C, strain DUN1, hits give low values 1.02 | locus YDL134C, strain PPH21, hits give low values 1.02 | locus YDL185W, strain tfp1, hits give low values 0.987 | locus YDL192W, strain arf1, hits give low values 0.969 | locus YDR001C, strain nth1, hits give low values 0.994 | locus YDR069C, strain doa4, hits give low values 0.995 | locus YDR101C, strain arx1, hits give low values 0.976 | locus YDR137W, strain rgp1, hits give low values 0.972 | locus YDR159W, strain sac3, hits give low values 1 | locus YDR162C, strain NBP2, hits give low values 1.04 | locus YDR195W, strain ref2 1 | locus YDR297W, strain sur2, hits give low values 1.01 | locus YDR318W, strain mcm21, hits give low values 1 | locus YDR334W, strain swr1, hits give low values 0.985 | locus YDR335W, strain msn5, hits give low values 0.984 | locus YDR388W, hits give low values 1 | locus YDR392W, strain spt3, hits give low values 0.906 | locus YDR502C, strain sam2, hits give low values 0.973 | locus YEL003W, strain gim4, hits give low values 0.983 | locus YEL037C, strain rad23, hits give low values 0.978 | locus YEL061C, strain CIN8 (second series), hits give low values 0.983 | locus YEL061C, strain CIN8, hits give low values 1.02 | locus YER015W, strain faa2, hits give low values 0.987 | locus YER016W, strain bim1, hits give low values 0.987 | locus YER110C, hits give low values 0.982 | locus YER111C, strain swi4, hits give low values 0.969 | locus YER155C, strain BEM2 (second series), hits give low values 0.985 | locus YER155C, strain BEM2, hits give low values 1.02 | locus YER167W, strain BCK2, hits give low values 1.01 | locus YFR010W, strain ubp6, hits give low values 0.976 | locus YGL078C, strain dbp3, hits give low values 0.97 | locus YGL086W, strain mad1, hits give low values 0.976 | locus YGL167C, strain pmr1, hits give low values 0.982 | locus YGL173C, strain kem1, hits give low values 0.981 | locus YGL227W, strain vid30, hits give low values 0.981 | locus YGL240W, strain doc1, hits give low values 0.994 | locus YGL248W, strain PDE1, hits give low values 1.02 | locus YGL253W, strain hxk2, hits give low values 0.959 | locus YGR135W, strain pre9, hits give low values 1.01 | locus YGR252W, strain gcn5, hits give low values 0.962 | locus YHR013C, strain ard1, hits give low values 0.997 | locus YHR027C, strain rpn1, hits give low values 0.999 | locus YHR030C, strain SLT2, hits give low values 1.02 and 1 | locus YHR079C, strain IRE1 (second series), hits give low values 0.98 | locus YHR079C, strain IRE1, hits give low values 0.988 | locus YHR094C, strain hxt1, hits give low values 0.985 | locus YHR129C, strain ARP1, hits give low values 1.02 | locus YHR142W, strain chs7, hits give low values 0.953 | locus YHR200W, strain rpn10, hits give low values 1 | locus YIL066C, strain RNR3, hits give low values 1.02 | locus YIL073C, strain SPO22, hits give low values 1.02 | locus YIL125W, strain kgd1, hits give low values 0.997 | locus YIR030C, strain dcg1, hits give low values 0.991 | locus YJL092W, strain hpr5, hits give low values 0.958 | locus YJL095W, strain BCK1 (second series), hits give low values 0.976 | locus YJL095W, strain BCK1, hits give low values 1.04 and 0.993 | locus YJL115W, strain asf1, hits give low values 0.988 | locus YJL129C, strain trk1, hits give low values 0.973 | locus YJL134W, strain LCB3, hits give low values 1.01 | locus YJL154C, strain vps35, hits give low values 0.995 | locus YJL164C, strain tpk1, hits give low values 1 | locus YJL166W, strain qcr8, hits give low values 0.989 | locus YJL168C, strain set2, hits give low values 0.987 | locus YJL187C, strain SWE1 (second series), hits give low values 1.03 | locus YJL187C, strain SWE1, hits give low values 0.987
